Source: PubChem BioAssay (Tox21)
Records with an inconclusive call do not appear. Active and inactive are the calls of the source. Unless noted, calls come from the whole dose curve; as a rule, active = well fitted curve in the direction sought with a large enough effect in the repeat runs; inconclusive = weak or mixed curves; inactive = no such curve, though single readings can be large; an effect the other way counts as inactive or inconclusive.

Experiments:
[1] = A CellTox Green Cytotoxicity Assay to monitor cytotoxicity in HepG2 cells - 32 hour (AID 1224883); note: nearly all actives have a fitted effect of over 50% in size; note: potency is the fitted concentration of half-maximal effect
Procedure, shortened: (§1)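 Cytotoxicity was tracked as dead-cell DNA fluorescence in HepG2 cells treated with test compounds at 37 C; each time-point value comes from one kinetic series spanning 0, 8, 16, 24, 32 and 40 h.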

[2] = qHTS RealTime-Glo MT Cell Viability Assay in HepG2 cells - 16 hour (AID 1224885); note: nearly all actives have a fitted effect of over 50% in size
Procedure, shortened: (§2)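 Real-time, nonlytic viability: 600 HepG2 cells/well mixed with NanoLuc enzyme plus prosubstrate; 5 h settle, compound (DMSO) added by pintool; luminescence monitored over 40 h at 37 C.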

[3] = qHTS RealTime-Glo MT Cell Viability Assay in HEK293 cells - 24 hour (AID 1224886); note: top concentration of the series differs between compounds; nearly all actives have a fitted effect of over 50% in size
Procedure, shortened: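 Cells + reagent dispensed (600 cells/well, HEK293) → 5 h at 37 C/5% CO2 → 23 nL compound in DMSO pinned → 40 h at 37 C → luminescence read at 0, 8, 16, 24, 32, 40 h.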

[4] = qHTS RealTime-Glo MT Cell Viability Assay in HEK293 cells - 8 hour (AID 1224887); note: top concentration of the series differs between compounds; nearly all actives have a fitted effect of over 50% in size
Procedure, shortened: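 Kinetic, non-lysing viability readout. Seed HEK293 (600/well) with reagent, incubate 5 h at 37 C/5% CO2, pin 23 nL compound in DMSO, incubate at 37 C, read luminescence at 0, 8, 16, 24, 32, 40 h.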

[5] = A CellTox Green Cytotoxicity Assay to monitor cytotoxicity in HEK293 cells - 16 hour (AID 1224888); note: nearly all actives have a fitted effect of over 35% in size
Procedure, shortened: (§3)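 Real-time, in one plate: 600 HEK293 cells/well with dead-cell DNA dye, pinned compound after 5 h, 37 C incubation over 40 h; viable cells give no appreciable fluorescence.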

[6] = qHTS RealTime-Glo MT Cell Viability Assay in HepG2 cells - 0 hour (AID 1224889); note: nearly all actives have a fitted effect of over 50% in size
Procedure, shortened: as §2

[7] = A CellTox Green Cytotoxicity Assay to monitor cytotoxicity in HepG2 cells - 8 hour (AID 1224890); note: nearly all actives have a fitted effect of over 45% in size
Procedure, shortened: as §1

[8] = qHTS assay to identify small molecule antagonists of the estrogen receptor alpha (ER-alpha) signaling pathway using the BG1 cell line in the presence of 0.1 nM 17-beta-estradiol - cell viability counter screen (AID 1259241); note: nearly all actives have a fitted effect of over 40% in size
Procedure, shortened: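 Measures cytotoxicity alongside the ER-alpha antagonist readout: VM7Luc4E2 cells, charcoal-stripped serum, 0.1 nM 17beta-estradiol final, 22 hr compound incubation at 37C, CellTiter-Fluor fluorescence.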

[9] = qHTS assay to identify small molecule antagonists of the androgen receptor (AR) signaling pathway using the MDA cell line in the presence of 0.5 nM R1881 - cell viability counter screen (AID 1259242); note: nearly all actives have a fitted effect of over 45% in size
Procedure, shortened: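 Cells seeded at 3,000/well and allowed 5 hr at 37C, 0% CO2 before compound transfer and R1881 (0.5 nM final) addition; 16 hr later, live-cell protease fluorescence indicated cytotoxicity.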

[10] = qHTS assay to identify small molecule HDAC inhibitors (AID 1259364);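 note: wild-type HCT-116 cells with endogenous class I/II HDAC activity; top concentration of the series differs between compounds; nearly all actives have a fitted effect of over 45% in size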
Procedure, shortened: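 HCT-116 wt cells, 1,500/well, overnight attach. Compounds (DMSO) 2 h, 37 °C. HDAC-Glo I/II, 30 min RT. Luminescence.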

[11] = qHTS assay to identify small molecule HDAC inhibitors - cell viability counter screen (AID 1259365)
Procedure, shortened: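 Following a 2hr exposure of overnight-plated wild-type HCT-116 cells to DMSO-delivered compounds, CellTiter-Glo was added and luminescence recorded after 30min at room temperature.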

[12] = qHTS assay to identify small molecule agonists of the sonic hedgehog signaling (Shh) pathway - cell viability counter screen (AID 1259366); note: nearly all actives have a fitted effect of over 50% in size
Procedure, shortened: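 After a 4hr attachment at 37C, NIH/3T3 cells bearing an integrated Gli1-driven luciferase reporter were dosed with compounds. Treatment lasted 24hr, with the final hour including CellTiter-Fluor for a fluorescence viability measurement.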

[13] = qHTS assay to identify small molecule antagonists of the sonic hedgehog signaling (Shh) pathway - cell viability counter screen (AID 1259367); note: nearly all actives have a fitted effect of over 55% in size
Procedure, shortened: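 Conditioned medium drove Shh signaling in 3T3 Gli1-Luc cells exposed to compounds at 37C and 5% CO2. Viability was determined from CellTiter-Fluor fluorescence, with reagent incubated 1 hr after 23 hr of treatment.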

[14] = qHTS assay to identify small molecule agonists of the sonic hedgehog signaling (Shh) pathway (AID 1259368; calls by dose curve;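 note: NIH/3T3-derived 3T3Gli1-Luc cells carrying a stable Gli1-driven firefly luciferase reporter; series mostly up to about 92 µM; nearly all actives have a fitted effect of over 15% in size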)
Procedure, shortened: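 Following a 24 hr incubation with DMSO-dissolved compounds at 37 C, 5% CO2, Gli1-Luc NIH/3T3-derived cells received luciferase reagent for 30 min at room temperature prior to luminescence measurement.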

[15] = A CellTox Green Cytotoxicity Assay to monitor cytotoxicity in HEK293 cells - 8 hour (AID 1224884); note: nearly all actives have a fitted effect of over 35% in size
Procedure, shortened: as §3

[16] = target: Estrogen receptor (Homo sapiens) (UniProt P03372); test: qHTS assay to identify small molecule antagonists of the estrogen receptor alpha (ER-alpha) signaling pathway using the BG1 cell line in the presence of 0.1 nM 17-beta-estradiol (AID 1259244); note: nearly all actives have a fitted effect of over 50% in size
Sequence of Estrogen receptor (Homo sapiens) (P03372 whole entry, looked up): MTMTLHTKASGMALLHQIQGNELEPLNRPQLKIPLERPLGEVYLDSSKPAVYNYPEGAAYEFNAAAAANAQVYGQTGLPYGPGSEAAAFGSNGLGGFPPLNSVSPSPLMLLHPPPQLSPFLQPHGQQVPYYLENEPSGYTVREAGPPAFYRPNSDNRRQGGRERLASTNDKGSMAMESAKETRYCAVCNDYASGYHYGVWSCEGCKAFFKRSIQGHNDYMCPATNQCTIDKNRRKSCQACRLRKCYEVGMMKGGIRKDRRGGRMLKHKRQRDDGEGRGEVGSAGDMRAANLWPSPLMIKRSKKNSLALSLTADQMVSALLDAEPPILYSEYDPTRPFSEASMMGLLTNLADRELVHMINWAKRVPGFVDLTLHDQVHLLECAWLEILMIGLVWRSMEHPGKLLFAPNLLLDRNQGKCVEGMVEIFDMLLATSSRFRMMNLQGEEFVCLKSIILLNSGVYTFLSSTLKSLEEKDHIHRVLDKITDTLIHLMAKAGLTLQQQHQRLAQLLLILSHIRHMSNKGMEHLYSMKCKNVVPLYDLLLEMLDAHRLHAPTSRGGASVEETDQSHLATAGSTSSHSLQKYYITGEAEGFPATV
Procedure, shortened: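 Luciferase signal from VM7Luc4E2 ERE-reporter cells, co-dosed with test compound and 0.1 nM final 17beta-estradiol for 22 h, read with ONE-Glo.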

[17] = qHTS assay to identify small molecule antagonists of the sonic hedgehog signaling (Shh) pathway (AID 1259369; calls by dose curve; note: nearly all actives have a fitted effect of over 45% in size; note: potency is the fitted concentration of half-maximal effect)
Procedure, shortened: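 Read-out is luminescence from a firefly luciferase gene controlled by the Gli1 response element, in 3T3Gli1-Luc cells pre-incubated 4hr then exposed to compounds and conditioned medium for 24hr.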

[18] = target: Estrogen receptor beta (Homo sapiens) (UniProt Q92731); test: qHTS assay to identify small molecule agonists of the estrogen receptor beta (ER-beta) signaling pathway (AID 1259377; active = well fitted activation curve with a large enough effect in the signal ratio in the repeat runs, not every such curve was filed as active; the % refers to the signal ratio)
Sequence of Estrogen receptor beta (Homo sapiens) (Q92731 whole entry, looked up): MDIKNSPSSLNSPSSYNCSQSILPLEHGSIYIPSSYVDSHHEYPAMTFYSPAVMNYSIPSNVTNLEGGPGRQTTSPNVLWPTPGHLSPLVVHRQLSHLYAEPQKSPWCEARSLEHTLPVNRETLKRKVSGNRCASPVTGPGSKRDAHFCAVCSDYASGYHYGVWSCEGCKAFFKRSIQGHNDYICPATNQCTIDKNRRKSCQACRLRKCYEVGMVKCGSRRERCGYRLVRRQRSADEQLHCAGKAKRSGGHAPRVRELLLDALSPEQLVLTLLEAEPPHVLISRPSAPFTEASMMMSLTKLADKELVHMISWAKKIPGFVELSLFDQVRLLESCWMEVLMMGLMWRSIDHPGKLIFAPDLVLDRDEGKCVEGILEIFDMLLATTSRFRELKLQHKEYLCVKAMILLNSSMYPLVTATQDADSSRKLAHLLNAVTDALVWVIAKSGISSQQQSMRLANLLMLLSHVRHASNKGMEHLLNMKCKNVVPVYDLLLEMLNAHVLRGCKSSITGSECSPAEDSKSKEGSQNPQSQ
Procedure, shortened: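 In HEK293T cells bearing a UAS-beta-lactamase reporter under ER-beta control, DMSO-delivered compounds were incubated for 16 hr at 37C. Activity was detected as fluorescence 2 hours after LiveBLAzer B/G FRET substrate addition.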

[19] = target: Androgen receptor (Homo sapiens) (UniProt P10275); test: qHTS assay to identify small molecule antagonists of the androgen receptor (AR) signaling pathway using the MDA cell line in the presence of 0.5 nM R1881 (AID 1259243); note: nearly all actives have a fitted effect of over 50% in size
Sequence of Androgen receptor (Homo sapiens) (P10275 whole entry, looked up): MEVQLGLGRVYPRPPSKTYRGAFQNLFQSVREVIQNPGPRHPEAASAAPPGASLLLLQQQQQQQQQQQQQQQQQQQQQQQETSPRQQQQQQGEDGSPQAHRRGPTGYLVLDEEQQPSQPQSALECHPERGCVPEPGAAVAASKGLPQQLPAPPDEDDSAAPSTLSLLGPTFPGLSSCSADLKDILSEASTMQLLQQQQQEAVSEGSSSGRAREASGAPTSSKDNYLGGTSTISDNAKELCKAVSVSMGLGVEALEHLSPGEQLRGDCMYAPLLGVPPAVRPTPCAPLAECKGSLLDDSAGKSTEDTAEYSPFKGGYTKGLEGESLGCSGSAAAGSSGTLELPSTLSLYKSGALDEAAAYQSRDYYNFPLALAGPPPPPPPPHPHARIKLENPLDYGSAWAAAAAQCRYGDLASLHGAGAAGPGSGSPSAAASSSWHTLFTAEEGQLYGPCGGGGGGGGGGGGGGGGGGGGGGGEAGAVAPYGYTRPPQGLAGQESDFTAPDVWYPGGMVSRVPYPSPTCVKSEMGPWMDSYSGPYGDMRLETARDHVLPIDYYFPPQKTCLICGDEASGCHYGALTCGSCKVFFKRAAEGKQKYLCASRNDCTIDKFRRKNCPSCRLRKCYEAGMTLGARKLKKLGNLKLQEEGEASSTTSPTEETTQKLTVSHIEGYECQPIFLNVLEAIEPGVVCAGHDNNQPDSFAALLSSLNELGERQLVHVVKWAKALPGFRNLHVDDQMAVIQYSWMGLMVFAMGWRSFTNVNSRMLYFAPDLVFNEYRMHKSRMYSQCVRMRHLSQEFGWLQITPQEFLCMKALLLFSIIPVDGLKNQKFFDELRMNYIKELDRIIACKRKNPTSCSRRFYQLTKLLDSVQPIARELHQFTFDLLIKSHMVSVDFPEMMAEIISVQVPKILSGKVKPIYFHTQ
Procedure, shortened: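 Luminescence from an AR/GR-responsive MMTV-luciferase construct in MDA-kb2 breast carcinoma cells, read 30 min after ONE-Glo, following 16 hr co-treatment with compounds and 0.5 nM R1881.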

Measured: Potency

Brc1ccc(-c2ccccc2)cc1
not listed: [15] | [16] | [17] | [18] | [19]
inactive: all other assays above

Cc1ccccc1C(=O)Nc1ccc(C(=O)N2CCCC(N(C)C)c3ccccc32)cc1 (stereo unspecified)
active: [1] 7.56 µM | [17] 15 µM
not listed: [3] | [9] | [12] | [13] | [14] | [19]
inactive: all other assays above

N#Cc1ccc(C(=O)O)cc1
not listed: [13] | [15] | [16] | [17]
inactive: all other assays above

C#CC(C)N(C)C(=O)Nc1ccc(Cl)cc1 (stereo unspecified)
not listed: [3] | [4] | [5] | [10] | [16]
inactive: all other assays above

CCCCCCCCCC(C)=O
not listed: [4] | [5] | [9] | [17]
inactive: all other assays above

O=C1c2cccc3c2[C@H](CCC3)CN1[C@@H]1CN2CCC1CC2
not listed: [3] | [8] | [12] | [17] | [18] | [19]
inactive: all other assays above

O=S(=O)(O)c1ccc2cc(O)c(S(=O)(=O)O)cc2c1
not listed: [15] | [19]
inactive: all other assays above
